Only some compounds are listed: those with a hit (about 6.6% of all), similar ones and a draw of the others.
MCF10A rerep = inducers of DNA re-replication in MCF 10A breast cells; MCF 10A DNA re-replication, Hoechst nuclear intensity, 48 h; Potency, µM (series often up to 46.1 µM), inactives show at the top dose activity, positive = re-replication, usual class: activators; hit rate 2.9% among 350,000; AID 624296; note: % of control where 0% means no effect; nearly all actives have a fitted effect of over 50% in size
KB-V1 MDR tox = KB-V1 MDR subline cytotoxicity; hit rate 3.4% among 400,000; KB-V1 MDR cells viability, CellTiter-Glo, 72 h; AID 1347076; Potency, µM (titrated, usually from 46.1 µM), most hits filed as cytotoxic; note: % is set by controls: 0 for no effect and ±100 for the full control effect; nearly all actives have a fitted effect of over 60% in size
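Cytotoxicity toward P-gp-expressing KB-V1 cells was determined as loss of CellTiter-Glo luminescence after 72 h at 37 degrees C. Compounds were tested in quantitative HTS format across a concentration range, with curves fitted to normalized data.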
SW480 rerep = induces DNA re-replication in SW480 colon adenocarcinoma cells; SW480 DNA re-replication, Hoechst DNA content imaging, 48 h; Potency, µM (titrated, usually from 46.1 µM), inactives show at the highest dose re-replication activation, most hits filed as activators; hit rate 1.8% among 340,000; AID 624297; note: % of control where 0% means no effect; nearly all actives have a fitted effect of over 55% in size
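250 cells/well; 23 nL cpd via pin tool; 48 hr, 37 C, 5% CO2; Hoechst 40 min; imager read of total nuclear intensity, ex 405/em 500-530 nm.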
RGS4 inhibitor = human RGS4 inhibition. Potency, µM (top dose mostly 114 µM), without a hit: at the top dose activity change, negative = inhibition, most hits filed as inhibitors. hit rate 0.039% among 390,000. Transcreener GDP fluorescence polarization, RGS4-accelerated GTP hydrolysis. P49798; note: % is set by controls: 0 for no effect and ±100 for the full control effect; nearly all actives have a fitted effect of over 75% in size
Target sequence (P49798 whole entry, looked up): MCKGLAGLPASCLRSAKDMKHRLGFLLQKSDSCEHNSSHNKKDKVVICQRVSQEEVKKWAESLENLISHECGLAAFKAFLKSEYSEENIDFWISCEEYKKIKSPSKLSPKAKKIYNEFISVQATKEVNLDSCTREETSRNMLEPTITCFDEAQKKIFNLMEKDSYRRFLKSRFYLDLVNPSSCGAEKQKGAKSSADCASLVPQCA
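MLSMR compounds (23 nl, pin-transferred) preincubated 10 min at room temperature with a 500nM (2x) first reagent, then RGS4 at 900nM (2x) plus Transcreener GDP mix added; fluorescence polarization (620/688 nm) read before and after 90 min at 30 °C.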
KB-3-1 tox = kills parental KB-3-1 adenocarcinoma cells. KB-3-1 viability, CellTiter-Glo ATP luminescence, 72 h. Potency, µM (doses to about 46.1 µM), usual class: cytotoxic. hit rate 1.4% among 400,000. AID 1347075; note: % is set by controls: 0 for no effect and ±100 for the full control effect; nearly all actives have a fitted effect of over 60% in size
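Viability of parental KB-3-1 cells, measured by CellTiter-Glo luminescence, followed a 72 h incubation at 37 °C with pinned compounds in phenol-red-free DMEM containing 10% FBS.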
TSG101-PTAP inh = blocks PTAP/TSG101 interaction to inhibit HIV-1 budding | Q99816 | Fluorescence polarization, FITC-PTAP peptide / Tsg101 binding | Potency, µM (doses to about 115 µM), without a hit: top-dose activity change, negative = inhibition, actives largely listed as inhibitors | 340,000 tested, under 10 active | AID 493005; active = well fitted inhibition curve with a large enough effect in the main read-out, with a control signal flat, not every such curve was filed as active; inconclusive = small, poorly fitted or top-dose-only effect, or effect the other way, or a change in a side signal; inactive = no such curve, though single readings can be large or run the other way; note: % of control where 0% means no effect
Target sequence (Q99816 whole entry, looked up): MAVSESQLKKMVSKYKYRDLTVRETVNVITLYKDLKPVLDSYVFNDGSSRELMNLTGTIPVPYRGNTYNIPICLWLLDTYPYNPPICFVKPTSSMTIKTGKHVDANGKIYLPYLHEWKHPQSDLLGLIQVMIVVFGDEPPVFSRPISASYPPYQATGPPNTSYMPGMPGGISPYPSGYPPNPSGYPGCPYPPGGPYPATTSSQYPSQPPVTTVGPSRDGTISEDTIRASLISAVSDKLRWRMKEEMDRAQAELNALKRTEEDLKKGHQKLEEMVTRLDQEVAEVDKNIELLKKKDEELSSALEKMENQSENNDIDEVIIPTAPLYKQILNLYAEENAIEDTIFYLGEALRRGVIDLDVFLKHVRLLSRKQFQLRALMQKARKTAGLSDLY
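Fluorescence anisotropy tracks displacement of a FITC-tagged PTAP peptide (50 nM) from the Tsg101 binding domain (10 uM), following a 20 min room-temperature incubation at pH 7.5.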
Starred values were filed as active, the others as inactive; i = inactive; ? = inconclusive; · = not tested or not shown; ! = not confirmed by another sample; [ ] = remark or other dose. Unless noted, calls come from the whole dose curve; as a rule, active = well fitted curve in the direction sought with a large enough effect; inconclusive = small, poorly fitted or top-dose-only effect, or another doubt; inactive = no such curve, though single readings can be large; an effect the other way counts as inactive or inconclusive. Potency is the fitted concentration of half-maximal effect.

SMILES | MCF10A rerep | KB-V1 MDR tox | SW480 rerep | RGS4 inhibitor | KB-3-1 tox | TSG101-PTAP inh
COCCn1c(N)c(S(=O)(=O)c2cccs2)c2nc3ccccc3nc21 | 23µM* | i | 9% | -6% | i | -4%
COc1ccc(NC(=O)c2ccc3c(c2)CCN3S(=O)(=O)c2ccc(C)cc2)cc1Cl | · | i | · | -11% | i | ·
CCOC(=O)c1cccc(NC(=O)CCS(=O)(=O)c2cccs2)c1 | 4% | 21µM* | -2% | -25% | i | -3%
CCCCN1CC(COCc2ccccc2)Oc2cccc(OCCN3C(=O)[C@@H]4[C@H](C3=O)C3C=C[C@H]4C3)c2S1(=O)=O (stereo not given in full) | ? | 15µM* | 0% | -10% | ? | -4%
C=CCc1cccc(/C=N/NC(=O)CNc2ccccc2)c1O | 13% | i | 13µM* | 2% | i | -1%
COc1cccc(NC(=O)c2c(N3CCCC3=O)c3cc(C)ccc3n2C)c1 | · | ? | · | 15% | i | ·
COc1ccc(CN2CCN(C(=O)c3ccc(S(=O)(=O)N4CCCCCC4)cc3)CC2)cc1 | ? | 2.3µM* | 15% | 24% | 8.2µM* | -1%
c1ccc(-c2noc(CC3CCCCC3)n2)cc1 | 23% | ? | 5% | 2% | i | 1%
Cn1cc(C(=O)NCc2ccccc2)c(=O)c2cc(S(=O)(=O)N3CCOCC3)ccc21 | · | i | · | 4% | i | ·
CC(=O)Nc1ccc(S(=O)(=O)N2CCCc3ccccc32)cc1 | 9.2µM* | ? | 4.6µM* | 0% | i | -7%
COc1ccc2oc3cc(C)[n+]([O-])c(-c4ccc(C)cc4)c3c2c1 | 16% | 5.8µM* | ? | -6% | ? | -1%
CCc1cc2c(SCC(=O)Nc3ccc(NC(C)=O)cc3)ncnc2s1 | 15% | i | -7% | -19% | i | 2%
Cc1ccc(-c2nc3ccc(C)cn3c2Cc2cccc(Cl)c2)cc1 | · | ? | · | · | i | ·
O=C(Nc1cccc([N+](=O)[O-])c1)c1ccc2ccccc2c1O | ? | 4.1µM* | 19% | -13% | ? | -7%
COc1ccc(CCN2C(=O)c3[nH]nc(-c4ccccc4O)c3C2c2cccc(Cl)c2)cc1 (stereo not given) | ? | ? | 4%[9.22 µM] | 22% | 18µM* | -6%
COc1cccc(C(=O)N(Cc2ccco2)c2ccccn2)c1 | · | i | · | 8% | i | ·
Cc1c(Br)c([N+](=O)[O-])nn1CC(=O)N1CCc2ccccc2C1 | 1% | 16µM* | -13% | -29% | i | -2%
Cn1cccc1/C=C1/SC(=S)N(CC(=O)O)C1=O | -14% | i | 2% | -13% | ? | ?
CCc1ccc(-n2nnc(-c3nc(-c4ccc(C)cc4)no3)c2N)cc1 | · | · | · | 4% | · | ·
O=C(NCCSCc1c(F)cccc1Cl)c1ccc(CN2CCOCC2)cc1 | ? | 16µM* | 2% | 12% | ? | 0%
COC(=O)C1=C(C)NC(=O)CC1c1cc(Br)ccc1F (stereo not given) | 1% | ? | 0% | -29% | i | -5%
Cc1ccc(C)c(S(=O)(=O)N2CCN(C(=O)CNC(=O)c3ccc4ccccc4c3)CC2)c1 | ? | 23µM* | ? | 13% | ? | 6%
Nc1c(Cl)cc2c(c1Oc1ccccc1)C(=O)c1ccccc1C2=O | 13µM* | ? | ? | -12% | i | -7%
Cc1ccc(-c2nnc(Nc3ccc(S(N)(=O)=O)cc3)c3ccccc23)cc1S(=O)(=O)N1CCOCC1 | · | ? | · | 5% | i | ·
Fc1ccc(N2N=C(c3cccs3)CC2c2ccccc2)cc1 (stereo not given) | 2.6µM* | i | 5.8µM* | -31% | i | 5%
SMILES | MCF10A rerep | KB-V1 MDR tox | SW480 rerep | RGS4 inhibitor | KB-3-1 tox | TSG101-PTAP inh
CC1CN(c2ccc(Cl)cc2)c2nc3c(c(=O)n(CC(=O)O)c(=O)n3C)n2C1 (stereo not given) | · | ? | · | -36% | i | ·
COc1ccc2cc(CCNS(=O)(=O)c3ccc(C)cc3)c(=O)[nH]c2c1 | · | i | · | -5% | i | ·
Cc1ccc2cc3c(N)[nH]nc3nc2c1 | -7% | 18µM* | · | -6% | i | 0%
COc1cccc(Cn2c(=S)[nH]c3ccc(N4CCOCC4)cc3c2=O)c1 | ? | 3.7µM* | ? | -20% | i | -3%
Cc1ccc(S(=O)(=O)N(C)c2ccccc2)cc1 | -6% | i | -3% | -16% | i | -9%
Cc1cccc(NC(=O)[C@H](Cc2c[nH]c3ccccc23)NC(=O)[C@@H]2Cc3ccccc3CN2)c1 | 16µM* | i | 21µM* | -4% | 5.8µM* | 1%
O=C(/C=C/c1ccccc1)Nc1ccc(Cl)cn1 | ? | ? | 15µM* | -18% | 18µM* | -1%
CC(=O)Nc1nonc1-c1nnc(SCC(=O)Nc2cccc(F)c2)n1-c1ccccc1 | · | i | · | 1% | i | ·
O=C(Nc1ccc(F)cc1)NC1CCCc2ccccc21 (stereo not given) | 25% | i | -1% | -5% | i | 2%
Cc1ccccc1S(=O)(=O)N1C[C@H]2CON(C)[C@H]2C[C@H]1c1cccc(Oc2ccccc2)c1 | ? | i | 8.2µM* | 1% | i | 1%
C#CCNC(=O)C1=C[C@@H](c2cn(C(C)=O)c3ccccc23)C[C@@H](OCc2ccc(CO)cc2)O1 | 5% | ? | ? | -4% | i | 0%
Cc1ccc2[nH]c3c(c2c1)CC/C(=C/c1ccccc1)C3=O | ? | 13µM* | ? | -5% | i | 1%
CCN(CC)CCOC(=O)c1ccc(NC(=O)CCCN2C(=O)S/C(=C/c3ccc(OC)cc3)C2=S)cc1 | ? | i | 22µM* | ? | i | -2%
CSc1cccc(NC(=S)N(CCCN2CCCC2)Cc2cccn2Cc2ccc(Cl)cc2)c1 | 21µM* | 18µM* | ? | -51% | i | 1%
C/C=C(/C(=C/C)c1ccc(O)cc1)c1ccc(O)cc1 | 4.6µM*! | ? | ? | 6% | i | -4%
CCN(c1ccccc1)S(=O)(=O)c1ccc(Cl)c(NC(=O)CN2CCN(C)CC2)c1 | 16µM* | i | 12% | 6% | i | 0%
CC(C)CCOc1ccc(C2=NNC(=O)CC2)cc1 | 1% | 1.8µM* | 13% | -42% | ? | -5%
COc1ccc(-c2onc(C)c2C)cc1S(=O)(=O)N1CCN(c2cc(C)ccc2C)CC1 | · | · | · | 10% | · | ·
OCCN1CCN(c2nc(NCc3ccco3)c3ccccc3n2)CC1 | ? | i | ? | 12% | i | -11%
Cc1cc(C)c2c(=O)n(CC(=O)Nc3ccc(Br)c(C)c3)sc2n1 | ? | i | ? | -138% | i | -7%
CCCCOc1ccc(S(=O)(=O)NNC(=O)C2Cc3c(ccc4ccccc34)O2)cc1 (stereo not given) | 21µM* | i | ? | -22% | i | -4%
Cc1ccc2cc(C#N)c(NCCNC(=S)NCCCN(C)C)nc2c1C | 21µM* | i | ? | 18% | i | -1%
